This is an account of results in PubChem BioAssay (Tox21).

The structures appear in SMILES notation. Records with an inconclusive call do not appear. Activity calls are given as the source filed them. The call rests on the fitted dose curve; in most records, active means well fitted activation curve with a large enough effect; inconclusive means small, poorly fitted or top-dose-only effect; inactive means flat fitted curve, though single readings scatter. Positions of bridges follow the written chain, without caps; N, C: chain ends. Non-standard residues stand in square brackets, D forms with d. Residues, ends and D or L forms follow the SMILES beside them. *: point of attachment. Dab(CH2SO3H) = N[C@@H](CCNCS(=O)(=O)O)C(=O)O; X3 = CC[C@@H](C)CCCCC(=O)*; Dab = NCC[C@H](N)C(=O)O
On the % scale 0 is the no-effect control and ±100 the full control effect.

The nature of the experiment: qHTS assay to identify small molecule phospholipidosis (PLD) inducers (AID 1259344). To be noted: HepG2 phospholipidosis, LipidTOX Red imaging, 24 h; series mostly up to 38.3 µM; PLD induction: at the top concentration. In a few lines: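 Phospholipidosis is scored by imaging LipidTOX-stained pits in HepG2 cells exposed to compound for 24 h at 37 C; pit counts and integrated intensities per well and per cell serve as outputs.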
In the case of `CN(C)CCc1c[nH]c2ccc(Cn3cncn3)cc12`, the “PLD induction” value is -0.941% (inactive).
Still for that read-out and setting: as for `CC(=O)Oc1cc(C(F)(F)F)ccc1C(=O)O`, the figure is -0.104% [at 15.5 µM] (inactive).
Same read-out and setting: as for `Nc1nc(NC2CC2)c2ncn([C@@H]3C=C[C@@H](CO)C3)c2n1`, the figure is -0.759% (inactive); as for `O=C[C@H](O)[C@@H](O)[C@@H](O)[C@H](O)CO`, 1.3% (inactive).
On to `NCC(O)CC(=O)O` (centres undefined), for which the “PLD induction” value was 0.204% (inactive).
In the case of `CCN(CC)C(=S)S`, the “PLD induction” value was -0.588% (inactive).
The same measure, in the same setting: as for `CC(C)CCC[C@@H](C)[C@H]1CC[C@H]2[C@@H]3CC[C@@H]4C[C@H](O)CC[C@]4(C)[C@H]3CC[C@]12C`, the figure is 0.594% (inactive); as for `CC/C=C\C/C=C\C/C=C\C/C=C\C/C=C\C/C=C\CCC(=O)O`, 0.107% (inactive).
With `Cc1cc(-c2ccc(N=Nc3ccc4c(S(=O)(=O)O)cc(S(=O)(=O)O)c(N)c4c3O)c(C)c2)ccc1N=Nc1ccc2c(S(=O)(=O)O)cc(S(=O)(=O)O)c(N)c2c1O`, the Potency result is “inactive”.
Take `COC1[C@@H](O[C@@H]2O[C@H](C)[C@@H](O[C@H]3C[C@@](C)(O)[C@H](OC(=O)CC(C)C)[C@H](C)O3)[C@H](N(C)C)[C@H]2O)[C@@H](CC=O)C[C@@H](C)[C@@H](O)/C=C/C=C/C[C@@H](C)OC(=O)C[C@H]1OC(C)=O` (some centres undefined): the “PLD induction” value was 0.0827% [at 15.5 µM] (inactive).
Same read-out and setting: as for `COc1ccc(/C=C/C(=O)Nc2ccccc2C(=O)O)cc1OC`, the figure is 0.0503% (inactive); as for `CCN(CC)CCn1c(=O)c(Cc2ccc(OC)cc2)nc2ccccc21`, 1.39% [at 7.66 µM] (inactive).
For `COc1cc2c(c(OC)c1OC)-c1c(cc3c(c1OC)OCO3)C[C@@H](C)[C@](C)(O)C2`, the Potency entry was “inactive”.
For the molecule `O=P(O)(O)OP(=O)(O)OP(=O)(O)O`, the “PLD induction” value is 2.95% (inactive).
Still for that read-out and setting: then `CCCCN(CCCC)C(=S)[S-].CCCCN(CCCC)C(=S)[S-].[Zn+2]`, with -1.43% (inactive); and `COc1cc(NS(C)(=O)=O)ccc1Nc1c2ccccc2nc2ccccc12`, with 11.3% (inactive).
For the molecule `NC[C@H]1O[C@H](O[C@H]2[C@H](O)[C@@H](O[C@H]3O[C@H](CO)[C@@H](O)[C@H](N)[C@H]3O)[C@H](N)C[C@@H]2N)[C@H](N)C[C@@H]1O`, the “PLD induction” value was 3.03% [at 15.5 µM] (inactive).
For `CC[C@@H](C)CCCCC(=O)N[C@@H](CCNCS(=O)(=O)O)C(=O)N[C@H](C(=O)N[C@@H](CCNCS(=O)(=O)O)C(=O)N[C@H]1CCNC(=O)[C@H]([C@@H](C)O)NC(=O)[C@H](CCNCS(=O)(=O)O)NC(=O)[C@H](CCNCS(=O)(=O)O)NC(=O)[C@H](CC(C)C)NC(=O)[C@@H](CC(C)C)NC(=O)[C@H](CCNCS(=O)(=O)O)NC1=O)[C@@H](C)O` (X3-[Dab(CH2SO3H)]T[Dab(CH2SO3H)][Dab][Dab(CH2SO3H)][dL]L[Dab(CH2SO3H)][Dab(CH2SO3H)]T; lactam 4-C), the “PLD induction” value was 19.3% (inactive).
Same read-out and setting: as for `CC[C@H](C)C(=O)O[C@H]1CCC=C2C=C[C@H](C)[C@H](CC[C@@H]3C[C@@H](O)CC(=O)O3)[C@H]21`, the figure is -1.65% (inactive).
For the molecule `CC(C)(O/N=C(\C(=O)N[C@@H]1C(=O)N2C(C(=O)[O-])=C(C[n+]3ccccc3)CS[C@H]12)c1csc(N)n1)C(=O)O`, the “PLD induction” value was -0.632% [at 15.5 µM] (inactive).
As to `NC(=O)CC[C@@H]1NC(=O)[C@H](Cc2ccccc2)NC(=O)[C@H](Cc2ccc(O)cc2)NC(=O)[C@@H](N)CSSC[C@@H](C(=O)N2CCC[C@H]2C(=O)N[C@@H](CCCN=C(N)N)C(=O)NCC(N)=O)NC(=O)[C@H](CC(N)=O)NC1=O`, the Potency result was “inactive”.
`O=C(O)c1ccccc1O`: the Potency result was “inactive”.
For the molecule `CCN1CCCC1CNC(=O)c1cc(S(=O)(=O)CC)ccc1OC` (centres undefined), the Potency result is “inactive”.
Take `COC(=O)C(CN)c1c[nH]c2ccc(OC)cc12` (centres undefined): the “PLD induction” value is -0.964% (inactive).
With `C/C=C/C1=C(C(=O)O)N2C(=O)[C@@H](NC(=O)[C@H](N)c3ccc(O)cc3)[C@H]2SC1`, the “PLD induction” value was -0.389% (inactive).
For the molecule `CCN(CC)CC#CCOC(=O)C(O)(c1ccccc1)C1CCCCC1` (centres undefined), the “PLD induction” value was 11.8% (inactive).
For `O=C1CCC(c2ccccc2)(C2CCN(Cc3ccccc3)CC2)C(=O)N1` (centres undefined), the “PLD induction” value was 1.48% (inactive).
On to `C=C1C(=C/C=C2\CCC[C@]3(C)[C@@H]([C@H](C)CCCC(C)C)CC[C@@H]23)C[C@@H](O)C[C@@H]1O`, for which the “PLD induction” value was 1.32% (inactive).
As for `CCCCCCCCCCCCCC(=O)OCC(COP(=O)([O-])OCC[N+](C)(C)C)OC(=O)CCCCCCCCCCCCC` (centres undefined), the “PLD induction” value is 11.8% (inactive).
